Compounds with a hit are over-represented: about 2.1% of the library has one in this group of screens.
D2 PAM-1 = potentiates the human D2 dopamine receptor allosterically; DiscoveRx D2 beta-arrestin cells, luminescence, 90 min; 100% = 57 uM dopamine signal; 360,000 tested, 0.23% active; AID 624464; P14416; potentiation, % (concentration not given with the values); in the data active = potentiation above about 50%
Target sequence (P14416 whole entry, looked up): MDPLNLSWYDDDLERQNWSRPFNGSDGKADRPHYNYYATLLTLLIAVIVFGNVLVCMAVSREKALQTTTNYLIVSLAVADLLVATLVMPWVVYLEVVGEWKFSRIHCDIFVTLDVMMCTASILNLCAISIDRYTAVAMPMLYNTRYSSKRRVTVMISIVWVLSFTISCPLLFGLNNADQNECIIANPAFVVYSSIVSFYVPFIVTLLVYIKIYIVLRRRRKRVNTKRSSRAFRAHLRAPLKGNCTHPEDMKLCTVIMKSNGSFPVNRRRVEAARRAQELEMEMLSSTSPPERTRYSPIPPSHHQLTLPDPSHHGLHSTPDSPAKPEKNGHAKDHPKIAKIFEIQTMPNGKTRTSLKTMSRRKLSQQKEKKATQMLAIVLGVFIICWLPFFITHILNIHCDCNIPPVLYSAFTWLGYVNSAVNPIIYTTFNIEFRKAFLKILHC
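PathHunter D2 cells, attached overnight at 37 deg C, received compound in DMSO plus dopamine at EC20 (50 nM final) for 90 min at 37 deg C. Beta-arrestin recruitment was read as luminescence after 1 h with detection reagent at ambient temperature.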
LDHA block = LDHA (human) enzyme inhibition; 480,000 tested, 0.15% active; activity change, % (values are at about 110 or 230 µM); purified LDHA, NADH/diaphorase-resazurin fluorescence; stronger effect = lower value; P00338; in the data active = activity change below about -30%;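 also: plate controls were DMSO wells for no effect and wells without enzyme for full effect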
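Enzyme activity of human lactate dehydrogenase 5 (2 nM; 0.06 mM NADH, 0.2 mM pyruvate, 5 min, RT) is measured via a resazurin/diaphorase fluorescence readout of residual NADH.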
D2 ag-1 = D2 dopamine receptor (human) agonism | P14416 | HEK293 T-REx D2 cells, calcium flux agonist mode | activation, % at 2 µM | 340,000 tested, 0.53% active | AID 485358;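 active = activation over 3 SD above normal in the single-dose calcium agonist read, cut at about 30% in these data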; also: 0% is about no effect
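HEK293 Trex D2 cells, tetracycline-induced, o/n 30 C 5% CO2; no-wash Ca dye, RT 30–90 min; 10-cycle baseline, 23 nl cpd added, kinetic Ca read 180 s; agonist hits = positive Ca response.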
D2 antag = D2 dopamine receptor (human) antagonism; P14416; HEK293 TREx D2 cells, calcium flux, dopamine EC80; inhibition, % at 10 µM; 340,000 tested, 2% active; in the data active = inhibition above about 30%; inactive = below that, where a call was filed; also: 0% is about no effect
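Cells plated overnight at 30 C with tetracycline; no-wash calcium dye, 30–90 min RT; 10 s baseline; compound pinned; 180 s read; EC80 dopamine added; another 180 s read.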
D2 ag-2 = agonists of human D2 dopamine receptor (beta-arrestin); DiscoveRx PathHunter D2 beta-arrestin, luminescence, 90 min; 100% = 57 uM dopamine signal; P14416; AID 624465; 360,000 tested, 0.084% active; activation, % (test concentration not listed); in the data active = activation above about 40%
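Agonist mode: compounds alone added to overnight-plated D2 PathHunter cells for 90 min at 37 C, with 57 uM final dopamine (EC100) defining full response. Beta-arrestin recruitment detected by chemiluminescent reagent, read after 1 h at ambient temperature.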
D2 PAM-2 = positively modulates the human D2 dopamine receptor allosterically; P14416; HEK293 T-REx D2, calcium flux, EC20 dopamine potentiation; potentiation, % at 10 µM; 340,000 tested, 0.34% active; AID 485347;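 active = potentiation over 3 SD above the plate norm, cut at about 30% in these data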; also: 0% is about no effect
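Cells plated with tetracycline inducer and held overnight at 30 C; calcium dye loaded 30–90 min at room temperature; baseline taken, compound added and read 180 s; EC20 dopamine then added and read 180 s.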
An asterisk follows results filed as active; ? = inconclusive; . = no result given; ! = not active in a repeat.

SMILES	D2 PAM-1	LDHA block	D2 ag-1	D2 antag	D2 ag-2	D2 PAM-2
CCOC(=O)c1sc(CC(=O)Nc2ccccc2C)nc1C	.	-2	.	.	.	.
NNC(=O)CNS(=O)(=O)c1ccc([N+](=O)[O-])cc1	15	-3	2	49*	7	8
O=C(NCCCN1CCOCC1)c1cccc(S(=O)(=O)N2CCN(c3ccccc3)CC2)c1	-23	-4	0	-13	-8	13
CCNc1nc(N2CCCC2)nc(N2CCCC2)n1	-12	-6	-2	2	-6	-9
COc1cccc(NC(=O)C2C3C=CC(O3)C2C(=O)NCc2cccnc2)c1 (stereo not given)	-22	-6	-1	44*	-2	-15
CC1CCN(Cc2cnc(Cl)s2)CC1	-1	-4	2	-13	-3	0
COc1ccc(CN2C3CCCC2CC(NC(=O)Nc2ccccc2C)C3)cc1 (stereo not given)	-20	-19	.	.	-1	.
CN(C)c1ccc(S(=O)(=O)NCC(=O)NCCC2=CCCCC2)cc1[N+](=O)[O-]	-32	-5	0	31*	-4	-9
Cc1ccc(F)cc1NC(=O)CCOc1ccccc1	-6	-5	-1	32*	0	-6
O=c1[nH]c(CN2CCN(C/C=C/c3ccccc3)CC2)nc2ccccc12	-24	1	29	63*	0	-27
CCN(CC)CCN1C(=O)C(=O)/C(=C(/O)c2ccc(OCc3cccc(C)c3)cc2)C1c1ccco1 (stereo not given)	.	1	.	.	.	.
c1ccc(CN2CCC(Nc3ncnc4sccc34)CC2)cc1	-13	-7	1	77*	-4	-19
Oc1cc(-c2ccccc2)c2ccccc2c1	30	41	1	-6	45*	-5
CSc1cccc(NC(=S)NCCSc2ccc(Cl)cc2)c1	.	-2	.	.	.	.
O=C1C(Cl)=C(NCCCN2CCOCC2)C(=O)c2ccccc21	1	6	.	.	4	.
COCC(=O)N(Cc1nc2sc(C)c(C)c2c(=O)[nH]1)C1CCCCC1	-5	-8	-2	31*	-4	12
Cc1sc(NC(=O)c2ccco2)c(CN2CCN(c3ccc(F)cc3)CC2)c1C	-4	-9	1	33*	1	-5
Cc1ccc(C)c(N2CCN(CCCc3ccccc3)CC2)c1	-5	-1	2	51*	-6	-25
COc1cc(OC)cc(C(=O)OCC(=O)Nc2ccc3[nH]c(=O)[nH]c3c2)c1	-1	0	0	36*	1	4
Cn1cccc1CNC(=O)Nc1ccccc1	8	-1	1	-6	-1	1
Cc1csc(=O)n1CCC(=O)OC(C)C(=O)Nc1ccc(N2CCOCC2)cc1 (stereo not given)	-1	-2	-1	-4	7	-5
COc1ccc(CCNC(=S)NC2CCN(Cc3ccccc3)CC2)cc1OC	-13	-8	0	32*	-1	-37
Cc1cc(NC(=O)CCS(=O)(=O)c2nc(-c3ccccc3)cc(C(F)(F)F)n2)no1	-19	-4	1	13	-7	38*
C=CCN1C2CCCC1CC(NC(=O)Nc1cccc(C(C)=O)c1)C2 (stereo not given)	-23	2	10	33*	-3	-13
C/C(CCc1oc2ccc(C)cc2c1-c1ccc(C)o1)=N\O	.	0	.	.	.	.
SMILES	D2 PAM-1	LDHA block	D2 ag-1	D2 antag	D2 ag-2	D2 PAM-2
COc1ccc(C2=NOC(C(=O)NC(C)(C)C)C2)cc1 (stereo not given)	-1	1	1	-11	-3	2
Cc1cc(NC(=O)CSc2nnc(-c3ccccc3)c(-c3ccccc3)n2)no1	-2	-10	-1	80*	1	-7
CC(CCC(C)[n+]1cccc(Br)c1)[n+]1cccc(Br)c1 (stereo not given)	.	-31*	.	.	.	.
COc1ccc(S(=O)(=O)Nc2ccc3c(c2)N(C(C)=O)CCC3)cc1	-6	1	0	-5	-1	-6
COc1cc(C(=O)Nc2cc(S(C)(=O)=O)ccc2Cl)ccc1OCC(=O)N1CCOCC1	-4	-9	0	36*	-5	-6
Cc1nn(Cc2ccccc2)c(C)c1CNS(=O)(=O)c1cccc(C#N)c1	.	25	.	.	.	.
CN1C(=O)c2ccc(NC(=O)c3c(C(=O)O)cccc3[N+](=O)[O-])cc2C1=O	-11	-3	0	34*	-5	17
COc1ccc(-c2noc(CSc3nnc(-c4ccco4)n3C)n2)c(OC)c1	.	12	.	.	.	.
COc1ccccc1CNS(=O)(=O)c1ccc2[nH]c3c(c2c1)CCCCC3	.	-1	2	.	.	4
Cc1cccc(NC(=O)c2cc(-c3ccc(C)o3)nc3ccccc23)c1	.	6	.	.	.	.
COc1ccc(C(=O)C(C)Oc2ccc(C#N)cc2OC)cc1 (stereo not given)	.	-1	.	.	.	.
Cc1cc(/C=N/O)c(C)n1-c1ccc(Br)cc1	-7	-6	-1	38*	-3	-1
CC(C)(C)CC(C)(C)N=C1NS(=O)(=O)c2cc([N+](=O)[O-])ccc21	29	-5	1	15	?	8
CCCN1CC23C=CC(O2)C(C(=O)O)C3C1=O (stereo not given)	-2	4	1	48*	-2	6
COc1ccc(/C=N/NC(=O)c2ccc(Br)cc2)c(OC)c1	-20	-5	1	33*	0	-28
CCCN1CCC(NC(=S)Nc2cccc(Cl)c2Cl)CC1	-6	0	-1	29	-3	-13
Cc1ccc(C(NC(=O)c2ccccc2S(C)(=O)=O)c2ccccc2)cc1 (stereo not given)	-5	-17	-1	-17	-1	34*
OCCCNC(=S)NCCc1ccccc1	.	-3	.	.	.	.
CCN(CC)c1ccc(/C=C(\C#N)c2nc(-c3cccs3)c(NC(C)=O)s2)cc1	.	.	33*	6	.	-3
Cc1ccc(Cl)cc1NC(=O)c1n[nH]c(=O)c2ccccc12	.	-7	.	.	.	.
CCCC(C)c1nnc(NC(=O)CS(=O)(=O)Cc2ccccc2)s1 (stereo not given)	9	-7	0	-2	2	30*
Cc1ccc2[nH]c(C)c(C(O)CN3CCC(Cc4ccccc4)CC3)c2c1 (stereo not given)	.	5	.	.	.	.
O=C(/C=C/c1ccc(-c2ccccc2)s1)N(Cc1ccco1)C1CC1	.	-7	.	.	.	.
Cc1cccc(NC(=S)NC2CC3CCCC(C2)N3Cc2ccccc2)c1C (stereo not given)	-21	-8	0	105*	-2	-28

Compound activity as filed in PubChem BioAssay.
